High-throughput results: PubChem, several laboratories
Shown are actives, neighbours in structure and some others; about 1.6% of the full set was active somewhere.
PABP1 MLLE inh: blocks PAM2 peptide binding to the PABP1 MLLE domain | P11940 | GST-MLLE / FITC-PAM2 fluorescence polarization | inhibition, % at 20 µM | 360,000 tested, 0.36% active | AID 588489; in the data active = inhibition above about 35%, passing the limit was not always enough
Target sequence (P11940 whole entry, looked up, the tested form may be a part): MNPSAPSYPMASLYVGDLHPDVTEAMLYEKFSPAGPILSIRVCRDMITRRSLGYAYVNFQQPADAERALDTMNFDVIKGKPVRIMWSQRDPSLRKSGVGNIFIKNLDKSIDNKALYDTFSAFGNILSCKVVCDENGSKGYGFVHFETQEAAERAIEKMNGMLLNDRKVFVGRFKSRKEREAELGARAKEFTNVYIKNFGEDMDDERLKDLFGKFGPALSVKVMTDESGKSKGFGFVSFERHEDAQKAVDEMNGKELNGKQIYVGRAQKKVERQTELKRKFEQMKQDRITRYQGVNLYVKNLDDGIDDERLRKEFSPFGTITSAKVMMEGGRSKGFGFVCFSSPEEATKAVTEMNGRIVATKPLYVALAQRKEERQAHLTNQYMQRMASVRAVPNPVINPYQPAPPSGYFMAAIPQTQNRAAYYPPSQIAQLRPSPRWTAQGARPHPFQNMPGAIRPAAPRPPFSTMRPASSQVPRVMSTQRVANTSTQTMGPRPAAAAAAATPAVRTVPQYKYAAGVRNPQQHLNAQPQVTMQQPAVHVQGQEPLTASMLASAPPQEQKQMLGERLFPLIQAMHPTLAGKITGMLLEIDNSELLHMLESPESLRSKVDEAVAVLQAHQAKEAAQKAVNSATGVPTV
PABP polyA inh: PABP-poly(A) binding inhibition | PABP-poly(A) RNA binding, fluorescence polarization | inhibition, % at 35 µM | 290,000 tested, 1% active | AID 2014;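 note: calls also rest on retests at 20 µM and on dose response follow-up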
eIF4H FP inh: inhibitors of RNA binding by human eIF4H. eIF4H fluorescence polarization binding assay. inhibition, % at 35 µM. 290,000 tested, 0.94% active. AID 2012;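 note: calls also rest on retests at 20 µM and on dose response follow-up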
PERK inhibitor: blocks human PERK kinase. Q9NZJ5. CHO PERK-DD fusion, SEAP luminescence translation reporter. inhibition, % at 5.6 µM. 220,000 tested, 0.17% active. AID 1416;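 active = inhibition above the mean inhibition of all tested compounds plus 3 SD, set separately per screening campaign, cut at about 2.9% in these data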;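 note: PERK kinase domain activated by AP20187 dimerizer at 100 nM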
eIF4E-4G inh: eIF4E/eIF4G interaction inhibition in translation initiation; P63073+Q04637; TR-FRET eIF4E-eIF4GI(517-606) binding, 2 h; inhibition, % at 21.7 µM; 220,000 tested, 0.37% active; AID 782;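 active = inhibition above about 30%, limit read from the data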
Hits are given with their value; n = inactive; u = inconclusive; x = no result shown; + = active, no number. Unless noted, the rule behind the calls is not given here.

SMILES	PABP1 MLLE inh	PABP polyA inh	eIF4H FP inh	PERK inhibitor	eIF4E-4G inh
O=C(O)c1cccc(-c2ccc(/C=N/NC(=O)C3COc4ccccc4O3)o2)c1 (stereo not drawn)	n	n	72	n	n
CC1(C)CC(=O)C2=C(C1)Nc1ccccc1NC2c1cccc(F)c1 (stereo not drawn)	n	n	n	x	x
Cc1ccc(NC(=O)C2=C(O)c3sccc3N(C)S2(=O)=O)cc1	n	n	n	n	n
O=C(O)c1cccc(COc2ccc3c(c2)CCC3)c1	n	n	n	n	n
COc1ccccc1OCC(=O)N(Cc1nc(-c2ccccc2)no1)C(C)C	n	n	n	x	x
Cc1ccc2sc(C)[n+](CCC(C)S(=O)(=O)[O-])c2c1 (stereo not drawn)	41	n	n	n	n
COC(=O)C1=NN(c2ccc(OC)cc2)C2C(=O)N(c3ccccc3OC)C(=O)C12 (stereo not drawn)	n	n	n	n	39
CC(C)(C)C1CC=C2C(C#N)=C(N)C(C#N)(C#N)C(c3cccs3)C2C1 (stereo not drawn)	x	121	93	n	x
NS(=O)(=O)c1ccc(NC(=O)CSc2ccccn2)cc1	n	n	n	n	x
CC1(N=Cc2cc(Cl)ccc2O)COP(=O)(NC2CCCC2)OC1 (stereo not drawn)	n	x	x	x	x
CC(=O)Nc1cc(-c2ccc(N(C)C)cc2)cn2c(-c3ccc(F)c(Cl)c3)cnc12	n	x	x	x	x
Cc1ccc(/C=C/C(=O)OCC(=O)NCCN2C(=O)CSC2=O)cc1	n	n	n	n	n
c1ccc2[nH]c(CSc3nc4ccccc4o3)nc2c1	35	n	n	n	n
CCC(C)COC(=O)C(C#N)c1nc2ccccc2nc1N1CCCCC1 (stereo not drawn)	n	n	n	n	n
O=C(CSc1nnc2c(n1)[nH]c1ccccc12)NCc1ccco1	43	n	n	n	n
N=c1c(C(=O)NCc2ccco2)cc2c(=O)n3ccccc3nc2n1C1CCCC1	n	52.7	77.7	x	x
Cc1ccc(C)c(/C(O)=C2/C(=O)C(=O)N(CCN3CCOCC3)C2c2ccco2)c1 (stereo not drawn)	n	n	55	n	n
COc1ccc(C2=CC3=C(Br)C(=O)C(C)(OC(=O)c4ccc(Cl)nc4)C(=O)C3=CO2)cc1 (stereo not drawn)	x	42	n	x	n
CC1=C(C#N)S(=O)(=O)C(C#N)C(c2ccccc2)C1 (stereo not drawn)	n	n	n	n	95
CCNC(=O)C1(C)CCN(Cc2noc(-c3c(C)noc3C)n2)C1 (stereo not drawn)	n	x	x	x	x
Cc1[nH]c(=S)[nH]c(=O)c1CCOc1ccccc1	n	n	n	3.1	n
CC(NC(=O)C1CCN(S(=O)(=O)c2ccc3c(c2)NC(=O)CO3)CC1)c1ccccc1 (stereo not drawn)	n	n	n	x	x
O=C1/C(=C/c2ccco2)N=C(N2CCCCC2)N1c1ccccc1	n	+	88	n	n
CC(C)Cc1ccc(S(=O)(=O)N2CCN(c3ccccn3)CC2)cc1	n	n	n	x	x
CS(=O)(=O)N(Cc1ccccc1)c1ccc(C(=O)NCCSCc2ccco2)cc1	45	n	n	n	n
SMILES	PABP1 MLLE inh	PABP polyA inh	eIF4H FP inh	PERK inhibitor	eIF4E-4G inh
CCc1ccc(C2C(C#N)=C(N)C(C#N)(C#N)C3=CCC(C(C)(C)C)CC32)cc1 (stereo not drawn)	n	n	84	n	n
Cc1cccc(C(C)C)c1NC(=O)c1c(-c2ccccc2)noc1C	n	n	n	x	x
COc1ccc(CN2C(=O)C(CC(=O)NCc3cccs3)CC(C(=O)N3CCOCC3)=C2C)cc1 (stereo not drawn)	n	x	x	x	x
CCCCn1c(-c2ccc(C(C)(C)C)cc2)nc2cc3[nH]c(=O)c(C(C)C)nc3cc21	n	35	n	x	x
O=C(O)CSc1ccccn1	n	n	n	n	33
CC1(C)Cc2nc3sc4c(SCC(=O)O)ncnc4c3cc2CO1	n	n	n	n	n
Cc1ccc(-c2csc3ncn(CC#N)c(=O)c23)cc1C	n	34	54	x	x
CCOc1cc(C2Nc3cccc4cccc(c34)N2)ccc1O	n	n	n	n	n
CCOC(=O)c1sc(N)nc1C(F)(F)F	n	x	x	x	x
COC(=O)CCC(=O)OC1(C)C(=O)C2=COC(c3ccc(OC)cc3)=CC2=C(Br)C1=O (stereo not drawn)	x	u	u	x	n
O=C(c1ccc([N+](=O)[O-])cc1)N1CCc2ccccc2C1	n	65	4.6	n	n
CN1C2C=C3C(C#N)=C(N)C(C#N)(C#N)[C@@H](c4cccs4)C3C1CC2 (stereo partly drawn)	n	53	59	n	n
COCCn1c(C)cc(/C=C2/SC(=O)N(C(C)C(=O)OC)C2=O)c1C (stereo not drawn)	n	n	n	n	n
O=C(CSc1cn[nH]n1)Nc1ccc(Cl)cc1Cl	n	n	n	x	x
Cc1ccc(S(=O)(=O)N2CCCCC2)cc1NC(=O)CSc1nc(N)cc(=O)[nH]1	n	x	x	x	x
N=c1c(C(=O)NCc2ccc(F)cc2)cc2c(=O)n3ccccc3nc2n1Cc1ccco1	n	n	n	n	n
O=C(/C=C/c1ccco1)N(c1ccccn1)c1ccccn1	n	n	101	n	34
CC(C)(C)C1CCC(=NNc2nc3ccccc3[nH]2)CC1 (stereo not drawn)	n	51	n	n	n
CC(=O)OCCNc1cc(SCc2ccco2)c2nonc2c1[N+](=O)[O-]	n	n	n	n	n
CCCCc1c(C)nc2ccc(C(=O)OCC)cc2c1Cl	n	120.4	n	n	n
CCOc1ccccc1C1CC(c2cccs2)=NN1S(C)(=O)=O (stereo not drawn)	n	n	n	n	n
NC(=O)COc1ccc(/C=N/NS(=O)(=O)c2ccccc2)cc1	n	0.2	n	n	n
Cc1cccc(OCc2nnc(SCC(=O)NCc3ccc4c(c3)OCO4)o2)c1	n	x	x	x	x
CCOC(=O)c1c(N)sc2c1CCSC2	n	118	111	n	n
CCc1ccccc1NC(=O)CCS(=O)(=O)c1ccc(Br)cc1	n	n	n	x	x
SMILES	PABP1 MLLE inh	PABP polyA inh	eIF4H FP inh	PERK inhibitor	eIF4E-4G inh
Oc1[nH]c(N=C2N=c3ccccc3=N2)c2ccccc12	n	43	80	n	n
Cc1ccc(-c2ccc3c(c2)O[C@H](CN(C)Cc2cncnc2)[C@@H](C)CN([C@H](C)CO)S3(=O)=O)cc1	n	x	x	x	x
CCN1C[C@@H]2[C@@H]3C(=O)N(Cc4ccccc4)C(=O)[C@@H]3[C@](C)(C1=O)N2C(=O)c1ccc(F)cc1	n	x	x	x	x
COc1ccccc1N(CC(=O)NCc1ccco1)S(=O)(=O)c1ccc(C)cc1	n	73	87	x	x
CC(C)c1ccc(CNc2ncccn2)cc1	n	n	n	x	x
Cc1ccnc(SCc2cc(=O)c(OC(=O)c3ccco3)co2)n1	n	98	7.6	n	n
COc1ccc(/C=C2\SC(=S)N(CCCC(=O)NNC(=O)c3ccccc3O)C2=O)cc1	n	n	n	n	n
CC(SC1=NCCN1S(C)(=O)=O)c1ccccc1 (stereo not drawn)	n	n	n	x	x
COC(=O)C1=NN(c2ccccc2OC)C2C(=O)N(c3ccccc3OC)C(=O)C12 (stereo not drawn)	n	n	n	n	n
